Bioassay records (PubChem BioAssay)
Pf Dd2 inh = blocks in vitro growth of P. falciparum Dd2. Potency, µM (highest dose often 28.9 µM), most hits filed as inhibitors. 120,000 tested, 4.3% active. P. falciparum Dd2 growth, SYBR Green, 72 h; active = well fitted inhibition curve with a large enough effect; note: nearly all actives have a fitted effect of over 65% in size
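Infected erythrocytes (Dd2, 0.3% parasitemia, 2.5% hematocrit final) are added to compound in RPMI-1640/Albumax II medium, grown 72 h at 37C in low oxygen, then lysed with saponin/Triton-X containing SYBR Green and read by fluorescence.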
Each line names hits and unclear results; the compound was inactive in the other large screens. Only a selection was taken, and hits are over-represented in it overall.

Cc1nnc(-c2cc(C(=O)NCCN(C)C)ccn2)n1CCc1ccccc1	none
Cc1ccccc1NC(=O)CSc1nc2ccc(NC(=O)c3cccs3)cc2s1	none
COc1ccc(C(=O)N2CC[C@H]3C(=O)NCCCCCCN(Cc4ccncc4)[C@@H]3C2)cc1F	none
NC1(C(=O)N2CCOC(CC(c3ccccc3)c3ccccc3)C2)CC1 (centres undefined)	Pf Dd2 inh 10µM
C[C@]1(CO)[C@H]2Cc3sc(NC(=O)c4cccs4)nc3[C@@H](CC(=O)NCc3cccnc3)[C@]2(C)CC[C@H]1O	none
COc1ccc(-c2nnc3n2CCN(C(=O)C2CCCC2)C3)cc1	none
Cc1cc(CN2CCOc3c(O)cc(-c4ccccc4C)cc3C2)on1	none
Cc1ccc(C)c(Cn2c(C(C)NC(=O)c3ccccc3)nc3ccccc32)c1 (centres undefined)	none
CCCNC(=O)N(C1CCOCC1)C1CCN(C(=O)c2ccc(OC)nc2OC)CC1	none
Cc1ccc(C)c(-n2cc(CN(C)CCO)c(-c3ccccc3)n2)c1	none
Cc1ccc(C2=Nc3ccccc3N(CC(=O)NCc3ccc(F)cc3)C(=O)C2)cc1C	none
COc1ccc(CN2CCOc3nc(-c4ccc(O)c(F)c4)ncc3C2=O)cc1	none
CN1[C@@H](CCC(=O)N2CCOCC2)CNC(=O)[C@@H]2[C@H]1CCN2Cc1cccc(OC(F)(F)F)c1	none
COCCNc1ncccc1-c1noc([C@@H]2CCCN2C2CCN(C(C)=O)CC2)n1	none
COc1ccc(NC(=O)c2c(OC)cc(=O)n3c2CCCC3)cc1	none
COc1ccc2cc(C(=O)N3CCC(Cc4ccc(C(=O)NC5CC5)cc4)CC3)[nH]c2c1	Pf Dd2 inh 4.5µM
O=C(O)c1ccccc1CN1CC(COc2ccccc2)C2(C1)CN(c1ccccc1)C2 (centres undefined)	none
CN1C(=O)c2cccn2CC1C(=O)NCc1cc(F)ccc1F (centres undefined)	none
N#Cc1ccc(O[C@@H]2CCOC[C@H]2NC(=O)CCN2CCCC2=O)cc1	none
CC(C)(C)OC(=O)N1CC(NCc2ccc(-c3ccc(OC(F)(F)F)cc3)cc2)C1	Pf Dd2 inh 10µM
O=C(c1csc(N2CCN(c3ccccc3)CC2)n1)N1CCN(C2CCCCC2)CC1	none
COc1cccc(CNC(=O)C(=O)Nc2ccc3nc4n(c(=O)c3c2)CCCCC4)c1	none
CS(=O)(=O)N1CCC2(CC1)CN(Cc1ccncc1)Cc1ccccc1O2	none
CCOc1ccc(NC(=O)c2c(NC(=O)c3ccncc3)sc3c2CCC(C(C)(C)C)C3)cc1 (centres undefined)	none
COc1ccc2nc3n(c2c1)[C@@H](CNS(=O)(=O)c1ccccc1)COC3	Pf Dd2 inh 8.9µM
CN(Cc1ccc(F)cc1)S(C)(=O)=O	none
CC(C)c1nc2c(c(-c3ccc(O)cc3)n1)CCN(Cc1ccc(C(F)(F)F)cc1)CC2	Pf Dd2 inh 1.8µM
CCCNC(=O)N1CCC(c2noc(COc3ccc(C)cc3)n2)CC1	Pf Dd2 inh 8.9µM
O=C1c2c(nc(COc3cccc(F)c3)n2Cc2ccccc2)NCCN1CC1CC1	none
Cc1cc(C)cc(Nc2cc(-c3ccccc3)nc(C)n2)c1	Pf Dd2 inh 11µM
Cc1cn2nc(C(=O)Nc3ccc(N(C)C)cc3)cc2c(N2CCCC2)n1	Pf Dd2 inh 0.63µM
Cc1noc(C)c1-c1cc2cc(CO)oc2c(NCc2cccc(F)c2)n1	none
CCOc1ccc2c(n1)CCN(C(=O)Cc1ccc(F)cc1)C2	none
FC(F)(F)c1ccc(O[C@H]2COCCN(Cc3cccnc3)C2)nc1	none
COCCCNC(=O)C1COC2(CCC(C)CC2)N1C(=O)c1ccccc1F (centres undefined)	none
NC(=O)CN1C(=O)CO[C@H]2CN(Cc3ccc(C(F)(F)F)cc3)C[C@H]21	none
Cc1cc(F)ccc1NC(=O)c1cc(-c2ccc[nH]2)n[nH]1	none
CCc1ccc(Cn2nnc3c(=O)[nH]c(C4CCCN(C(=O)c5cccc(Cl)c5)C4)nc32)cc1 (centres undefined)	none
Cc1ccc(C2Cn3nnc(-c4nc(-c5ccccc5C)no4)c3CO2)c(C)c1 (centres undefined)	none
CC(C)c1ccc(CN2CCc3nc(N4CCN(C)CC4)[nH]c(=O)c3CC2)cc1	none
CC(=O)N1CCN(C(=O)C[C@@H]2C[C@@H](C(C)C)[C@H](CC#N)C=C2C)CC1	none
O=C1[C@@H]2C[C@@H](CN2C(=O)Cc2ccccc2)Oc2ccccc2N1CC1CC1	none
CCc1ccccc1Nc1nn2c(=O)c3ccc(C(=O)NCCCOC(C)C)cc3nc2s1	Pf Dd2 inh 11µM
COc1ccc(Cl)cc1S(=O)(=O)N1CCC(n2cnnc2C)CC1	none
CCOc1ccc(NC(=O)c2c(C)oc3nc(C)nc(N4CCCC4)c23)cc1	none
COc1ccc(C2Cn3cnc(C(=O)N4CCC(C(=O)NCC5CCCCC5)CC4)c3CO2)cc1 (centres undefined)	none
O=C(Cn1nc2c(cc1=O)CCCC2)NCC1CCC(C(=O)O)CC1 (centres undefined)	none
Cc1ccc(CCNC(=O)c2nnn3cc(C)[nH]c(=O)c23)cc1	none
COc1ccc(-c2n[nH]c3c2CC(=O)N(CCOc2ccccc2)C3)cc1F	none
CS(=O)(=O)N1CCC(C2CCN(C(=O)CN3CCOCC3)C2)CC1 (centres undefined)	none
CC1CCC(NC(=O)C2CCN(C(=O)c3ncn4c3COC(c3ccc(F)cc3)C4)CC2)CC1 (centres undefined)	none
CN1CCN(c2nc3c(c(=O)[nH]2)CCN(Cc2ccccc2Cl)CC3)CC1	none
Cc1cccc(CN2CCc3nc(N4CCN(c5ccccn5)CC4)ncc3C2)c1	none
CCCn1cnnc1CNC(=O)C1(Oc2ccc(Cl)cc2)CCNCC1	none
CN1C(=O)C2(CCN(S(=O)(=O)c3ccc(F)cc3)C2)c2ccccc21 (centres undefined)	none
CCN1C(=O)COC[C@@H]1[C@H](O)c1ccc(NC(=O)c2ccnc(Cl)c2)cc1	none
CCOC(=O)CC1COCCN1C(=O)c1cn(Cc2ccc(F)cc2Cl)nn1 (centres undefined)	none
CCc1nc2c(c(-c3ccc(Cl)cc3)n1)CN(C(=O)COC)CC2	none
Cc1cnn(CCC(=O)N[C@@H]2CN(Cc3ccccn3)C[C@H]2CN(C)C)c1	none
COc1ccc(NC(=O)c2ccc3c(c2)sc2nc(-c4ccc(OC)cc4)cn23)cc1	none
COc1ccc(-c2cc(N3CCC(NC(=O)c4ccc(F)c(Cl)c4)C3)n[nH]2)cc1 (centres undefined)	none
O=C1c2cnc(-c3ccc(F)cc3)nc2OCCN1Cc1ccc(F)cc1F	none
CC1=C[C@@H](CNC(=O)N2CCOCC2)[C@H](C(C)C)C[C@H]1Cc1nc2ccccc2[nH]1	none
CCN(CC)c1ccc(C(=O)N2CCC(c3ccncc3)CC2)cc1	none
O[C@@H]1C[C@@H](c2nc(C3CC3)no2)N(Cc2ccc(OC(F)(F)F)cc2)C1	none
CN(C)c1ccc(CN2CCC3(CC2)COc2ccccc2C(=O)N3)cc1	Pf Dd2 inh 1.1µM
O=[N+]([O-])c1cccnc1N1CC2CCC(C1)N2CC(F)(F)F	none
CN(c1cc(=O)c2ccnc(-c3ccc(O)c(F)c3)c2o1)C1CCOCC1	none
Cc1cccc(-n2c(SCC(=O)Nc3ccccc3Cl)nc3n[nH]c(C)c3c2=N)c1	none
CN1C(=O)C(CC(=O)NCC2CCN(Cc3ccc(F)cc3)CC2)=C2CCCCC21 (centres undefined)	Pf Dd2 inh 5.01µM
NC(=O)[C@@H](Cc1ccccc1)NC(=O)[C@@H]1C[C@@H](NS(=O)(=O)c2cccs2)CCN1C(=O)COCC(=O)O	none
O=C1CO[C@H]2CN(Cc3ccc4c(c3)OCO4)C[C@H]2N1Cc1ccc(F)cc1	Pf Dd2 inh 10µM
CCc1ccc(S(=O)(=O)N[C@@H]2COCC[C@H]2Oc2ccccn2)s1	none
CCOC(=O)N1CCN(Cc2nc3cc(NC(=O)c4cccc(C)c4)ccc3n2C(C)C)CC1	Pf Dd2 inh 6.31µM
